Measurements from the supplement of paper PMC10515830.
Structures can show the parent of a compound that is named as a salt.

Tests used:
Settings in all cases: 10 µM; exposure time 6 h
[1] = test system: Danio rerio larvae (5 dpf); test: difference in excitability vs DMSO (percentage points); higher = more excitable than DMSO
Summary of the method: (§1)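 Wild-type zebrafish larvae at 5 dpf were kept in 96-well plates and exposed for 6 h to 100 µL egg water holding library compound at a final concentration of 10 µM. From 3 h into exposure, the plates were held at 28.5 ℃ and photographed every 6 s through a 3-h programme of moving lines and 100 ms, 400Hz tones. Each behaviour was scored by Z-LaP Tracker, a DeepLabCut model, and averaged over 48 larvae per compound. Every value gives the compound mean minus the vehicle control mean, in percentage points.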

[2] = test system: Danio rerio larvae (5 dpf); test: difference in startle response vs DMSO (percentage points); higher = stronger startle than DMSO
Summary of the method: as §1

[3] = test system: Danio rerio larvae (5 dpf); test: difference in activity during first hour vs DMSO (percentage points); higher = more activity than DMSO
Summary of the method: as §1

[4] = test system: Danio rerio larvae (5 dpf); test: difference in habituation to acoustic stimuli vs DMSO (percentage points); higher = more habituation than DMSO
Summary of the method: as §1

[5] = test system: Danio rerio larvae (5 dpf); test: difference in combined optomotor response to red, green and blue moving lines vs DMSO (percentage points); higher = stronger optomotor response than DMSO
Summary of the method: as §1

SMILES | difference in excitability [1] | difference in startle response [2] | difference in activity during first hour [3] | difference in habituation to acoustic stimuli [4] | difference [5]
NC[C@@H]1O[C@@H](O[C@H]2[C@H](O)[C@@H](O[C@H]3O[C@H](CO)[C@@H](O)[C@H](N)[C@H]3O)[C@H](N)C[C@@H]2N)[C@@H](O)[C@H](O)[C@H]1O [Kanamycin A (sulfate)] | 8.55 | -4.02 | 4.22 | 3.45 | 4.39
CNCC(O)c1ccc(OC(=O)C(C)(C)C)c(OC(=O)C(C)(C)C)c1 (stereo not given) [Dipivefrin (hydrochloride)] | -3.61 | -15.1 | 46.2 | -2.07 | 2.48
C[C@@H](O)[C@H]1C(=O)N2C(C(=O)O)=C(S[C@@H]3CN[C@H](C(=O)N(C)C)C3)[C@H](C)[C@H]12 [Meropenem (hydrate)] | 3.3 | -1.18 | 0.0616 | -0.499 | 3.61
O=C(CCCN1CCC(O)(c2ccc(Cl)cc2)CC1)c1ccc(F)cc1 [Haloperidol] | 17.7 | -2.56 | 12.4 | -7.67 | -5.9
Cc1cc(/C=C/C#N)cc(C)c1Nc1ccnc(Nc2ccc(C#N)cc2)n1 [Rilpivirine] | 9.16 | -10.5 | -18.2 | -9.2 | -12.5
CC(C)CN(C[C@@H](O)[C@H](Cc1ccccc1)NC(=O)O[C@H]1CO[C@H]2OCC[C@H]21)S(=O)(=O)c1ccc(N)cc1 [Darunavir] | -1.86 | 0.437 | 0.73 | 2.66 | 5.61
CCCCCCCC(=O)N[C@H](CN1CCCC1)[C@H](O)c1ccc2c(c1)OCCO2 [Eliglustat (hemitartrate)] | 10.1 | -3.5 | 7.49 | 7.96 | 7.51
CCCN(CCc1cccs1)[C@H]1CCc2c(O)cccc2C1 [Rotigotine] | 20.1 | -3.78 | -23.8 | -14.4 | -15.9
COc1nc(N)nc2c1ncn2[C@@H]1O[C@H](CO)[C@@H](O)[C@@H]1O [Nelarabine] | 19.6 | 1.82 | -4.45 | -0.162 | 2.02
C=C1/C(=C\C=C2/CCC[C@]3(C)[C@@H]([C@H](C)CCCC(C)(C)O)CC[C@@H]23)C[C@@H](O)C[C@@H]1O [Calcitriol] | 7.32 | -3.08 | -9.65 | 5.79 | -3.39
S=P(N1CC1)(N1CC1)N1CC1 | 0.228 | 0.991 | 4.02 | 0.555 | 1.07
O=C1CCc2ccc(OCCCCN3CCN(c4cccc(Cl)c4Cl)CC3)cc2N1 [Aripiprazole] | 14.5 | 5.72 | 12.4 | -8.81 | -3.23
CCN(Cc1ccncc1)C(=O)C(CO)c1ccccc1 (stereo not given) [Tropicamide] | 1.51 | -4.55 | 14.3 | -1.41 | 6.16
CN(C)C/C=C/C(=O)Nc1cc2c(Nc3ccc(F)c(Cl)c3)ncnc2cc1O[C@H]1CCOC1 [Afatinib (maleate)] | 20.1 | -1.05 | -11.3 | 5.63 | 8.09
NCCS [Cysteamine (hydrochloride)] | 4.79 | 3.78 | 3.89 | 0.254 | 14.5
CC(=O)O[C@H]1C[C@@H]2CC[C@@H]3[C@H](CC[C@@]4(C)[C@H]3C[C@H]([N+]3(C)CCCCC3)[C@@H]4OC(C)=O)[C@@]2(C)C[C@@H]1N1CCCCC1 [Vecuronium (bromide)] | 11.8 | -0.798 | -6.01 | 3.25 | -1.83
COc1cc(Cc2cnc(N)nc2N)cc(OC)c1OC [Trimethoprim] | 2.02 | 3.93 | 12.5 | -7.9 | 12.7
C[C@]12CC[C@@H]3c4ccc(O)cc4C[C@@H](CCCCCCCCC[S+]([O-])CCCC(F)(F)C(F)(F)F)[C@H]3[C@@H]1CC[C@@H]2O (stereo not given in full) [Fulvestrant] | 1.25 | 0.684 | -0.447 | 1.81 | 1.43
CC[C@H](C)[C@@H]1NC(=O)[C@H](Cc2ccc(O)cc2)NC(=O)[C@@H](N)CSSC[C@@H](C(=O)N2CCC[C@H]2C(=O)N[C@@H](CC(C)C)C(=O)NCC(N)=O)NC(=O)[C@H](CC(N)=O)NC(=O)[C@H](CCC(N)=O)NC1=O [Oxytocin (acetate)] | -2.14 | 1 | -5.61 | 2.03 | 4.29
NC[C@H]1CC[C@H](C(=O)O)CC1 [Tranexamic Acid] | 6.95 | 8.18 | 13.1 | 1.19 | 10.9
Nc1ncn([C@@H]2O[C@H](CO)[C@@H](O)[C@H]2O)c(=O)n1 [5-Azacytidine] | 6.01 | -4.41 | -3.91 | -4.6 | 0.0811
CC1=C(CC(=O)O)c2cc(F)ccc2/C1=C\c1ccc([S+](C)[O-])cc1 (stereo not given) [Sulindac] | 6.96 | 0.529 | 10.8 | 0.634 | -2.61
Cc1nnc(C(=O)NC(C)(C)c2nc(C(=O)NCc3ccc(F)cc3)c(O)c(=O)n2C)o1 [Raltegravir (potassium salt)] | -0.288 | 1.86 | 0.698 | -5.1 | 5.8

SMILES | difference in excitability [1] | difference in startle response [2] | difference in activity during first hour [3] | difference in habituation to acoustic stimuli [4] | difference [5]
C=C(c1ccc(C(=O)O)cc1)c1cc2c(cc1C)C(C)(C)CCC2(C)C [Bexarotene] | 7.21 | 1.4 | -13.5 | -4.93 | -11
CN1CCN2c3ncccc3Cc3ccccc3C2C1 (stereo not given) [Mirtazapine] | -3.43 | 3.21 | 17.5 | -1.46 | -7.5
CCCN(CCC)CCc1cccc2c1CC(=O)N2 [Ropinirole (hydrochloride)] | 31.3 | -0.638 | -13.7 | -1.82 | -4.31
N=C(NCCCCCCNC(=N)NC(=N)Nc1ccc(Cl)cc1)NC(=N)Nc1ccc(Cl)cc1 [Chlorhexidine (hydrochloride)] | 11.8 | -11 | -19.9 | -10.2 | -17.6
CCc1cccc2c3c([nH]c12)C(CC)(CC(=O)O)OCC3 (stereo not given) [Etodolac] | -4.84 | 7.75 | 13.6 | 4.08 | 3.56
O=C(O)P(=O)(O)O [Foscarnet (sodium salt)] | -6.03 | 6.15 | 20.9 | -1.07 | 4.77
CN1C(C(=O)Nc2ccccn2)=C(O)c2ccccc2S1(=O)=O [Piroxicam] | 12.1 | 0.219 | 4.07 | -1.73 | -0.889
Cc1nc2n(c(=O)c1CCN1CCC(c3noc4cc(F)ccc34)CC1)CCCC2 [Risperidone] | 14.4 | 5.09 | 7.15 | 4.04 | -1.6
Cc1[nH]c2ccccc2c1CCNCc1ccc(/C=C/C(=O)NO)cc1 [Panobinostat] | 7 | -4.96 | -8.62 | 3.43 | 1.65
CN(C)CCCN1c2ccccc2CCc2ccc(Cl)cc21 [Clomipramine (hydrochloride)] | 0.766 | 1.97 | -14.9 | -3.04 | -3.76
CC1CNc2c(cccc2S(=O)(=O)N[C@@H](CCCNC(=N)N)C(=O)N2CC[C@@H](C)C[C@@H]2C(=O)O)C1 (stereo not given in full) [Argatroban] | 3.15 | 2.67 | 19.4 | -4.15 | 3.46
CO[C@H]1C[C@@H]2CC[C@@H](C)[C@@](O)(O2)C(=O)C(=O)N2CCCC[C@H]2C(=O)O[C@H]([C@H](C)C[C@@H]2CC[C@@H](OC(=O)C(C)(CO)CO)[C@H](OC)C2)CC(=O)[C@H](C)/C=C(\C)[C@@H](O)[C@@H](OC)C(=O)[C@H](C)C[C@H](C)/C=C/C=C/C=C/1C [Temsirolimus] | 7.02 | -6.86 | -1.53 | 4.35 | 0.433
CCCC(=O)O[C@]1(C(=O)COC(C)=O)CC[C@H]2[C@@H]3C[C@H](F)C4=CC(=O)C=C[C@]4(C)[C@@]3(F)[C@@H](O)C[C@@]21C [Difluprednate] | 3.2 | 2.35 | 6.57 | 4.62 | -1.11
COC(=O)Nc1nc2cc(C(=O)c3ccccc3)ccc2[nH]1 [Mebendazole] | 9.6 | -4.07 | 8.64 | 0.057 | 4.46
CCc1cc2c(cc1N1CCC(N3CCOCC3)CC1)C(C)(C)c1[nH]c3cc(C#N)ccc3c1C2=O | -3.24 | 3.84 | 9.56 | 0.995 | 0.182
C[C@@H]1NC(=O)[C@@H](N)CNC(=O)[C@H](C2CCNC(=N)N2)NC(=O)/C(=C/NC(N)=O)NC(=O)[C@H](CNC(=O)CC(N)CCCN)NC1=O.N=C1NCC[C@H]([C@@H]2NC(=O)/C(=C/NC(N)=O)NC(=O)[C@H](CNC(=O)C[C@@H](N)CCCN)NC(=O)[C@H](CO)NC(=O)[C@@H](N)CNC2=O)N1 [Capreomycin (sulfate)] | 19.5 | 3.05 | -0.814 | 2.2 | 3.54
CC(=O)Nc1ccc(O)cc1 [Acetaminophen] | -1.23 | -0.558 | -0.87 | -5.65 | -2.34
CO/N=C(\C(=O)N[C@@H]1C(=O)N2C(C(=O)O)=C(COC(N)=O)CS[C@H]12)c1ccco1 [Cefuroxime (sodium salt)] | 21.1 | 5.54 | -6.92 | 2.43 | 10.9
O=C(O)COCCN1CCN(C(c2ccccc2)c2ccc(Cl)cc2)CC1 (stereo not given) [Cetirizine (hydrochloride)] | -1.62 | 2.46 | 4.04 | -2.99 | 6.72
O=C(c1ccccc1)c1ccc2n1CCC2C(=O)O (stereo not given) [Ketorolac (tromethamine salt)] | -0.0297 | 5.09 | -3.37 | 7.86 | -1.11
CC1(C)O[C@@H]2C[C@H]3[C@@H]4CCC5=CC(=O)C=C[C@]5(C)[C@H]4[C@@H](O)C[C@]3(C)[C@]2(C(=O)CO)O1 [Desonide] | -1.81 | -1.62 | 0.404 | 6.53 | 1.67
NC1=NCC2c3ccccc3Cc3ccccc3N12 (stereo not given) [Epinastine (hydrochloride)] | 13 | -2.41 | 14.1 | 4.49 | 7.56
Nc1nc(=S)c2[nH]cnc2[nH]1 [6-Thioguanine] | 2.87 | -3.35 | 1.36 | 0.958 | 6.09
